Test systems include SR leukemia; RPMI-8226 leukemia; OVCAR-8 ovarian; OVCAR-5 ovarian; OVCAR-4 ovarian; SK-OV-3 ovarian; IGROV1 ovarian; OVCAR-3 ovarian; HS 578T breast; NCI/ADR-RES ovarian.
Holding throughout (assay): NCI-60 one-dose screen, 48 h (100 = growth as untreated, 0 = no growth, -100 = all killed)
Conditions in all cases: 10 µM unless noted

Our source for the growth values is PubChem BioAssay (NCI).

This is part of a sample that, as a whole, favours compounds with a hit. Of some 83,000 tested, about 20% had one in any assay.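 Percent growth is the endpoint: 0 to 100 indicates growth inhibition (40 means 60% inhibition), 0 means no net growth, and negative values indicate cell death.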 A number with no mark means an inactive call. Calls of active or inactive are those of the source. How the source made its calls: active means growth percent below 10; inactive means the rest.

Turning to `CC1(C)[C@@H](O[C@@H]2OC[C@@H](O[C@@H]3O[C@H](CO)[C@@H](O)[C@H](O)[C@H]3O[C@@H]3OC[C@@H](O)[C@H](O)[C@H]3O)[C@H](O)[C@H]2O[C@@H]2O[C@H](CO)[C@@H](O)[C@H](O)[C@H]2O)CC[C@]2(C)[C@H]3CC[C@]45OC[C@@]6(CC[C@](C)(C=O)C[C@H]64)[C@H](O)C[C@@]5(C)[C@]3(C)CC[C@@H]12`, the growth in the experiment with SR leukemia was -37% (active); with RPMI-8226 leukemia it was -44% (active); with OVCAR-8 ovarian, -48.9% (active); in the experiment with OVCAR-5 ovarian it was -76.8% (active); with OVCAR-4 ovarian, -67.1% (active); with SK-OV-3 ovarian it was -98.4% (active). For the same molecule, the growth was -71.7% (active) with IGROV1 ovarian, -72.6% (active) in the experiment on OVCAR-3 ovarian, -31.2% (active) in the experiment with HS 578T breast and -21.7% (active) in the experiment with NCI/ADR-RES ovarian.

For the molecule `CCN1CCN(CCNc2nccc(-c3c(-c4ccc(F)c(OC)c4)nc4sccn34)n2)S1(=O)=O`, the growth in the experiment on SR leukemia was 45.3%; with RPMI-8226 leukemia it was 68.7%; with OVCAR-8 ovarian, 77.2%; in the experiment on OVCAR-5 ovarian, 114%; in the experiment on OVCAR-4 ovarian, 92%; in the experiment with SK-OV-3 ovarian, 87.5%. In addition, the growth is 74.4% in the experiment with IGROV1 ovarian, 85.5% with OVCAR-3 ovarian, 77.7% in the experiment with HS 578T breast and 103% in the experiment on NCI/ADR-RES ovarian.

For `O=C(Nc1cnc(Nc2ccc(N3CCOCC3)nc2)nc1Oc1ccc(C(F)(F)F)cc1)c1ccncc1`, the growth with SR leukemia is 19.3%; with RPMI-8226 leukemia it was 100%; in the experiment with OVCAR-8 ovarian, 86.6%; in the experiment with OVCAR-5 ovarian, 92.9%; in the experiment on OVCAR-4 ovarian it was 80.3%; with SK-OV-3 ovarian it was 101%. Also, the growth with IGROV1 ovarian is 94%; with OVCAR-3 ovarian, 85%; in the experiment with HS 578T breast, 81.6%; in the experiment on NCI/ADR-RES ovarian, 86%.

For `COc1cccc(C(=O)NNc2nc(Cl)nc(Cl)n2)c1`, the growth in the experiment on SR leukemia was 101%; in the experiment with RPMI-8226 leukemia it was 95.7%; in the experiment on OVCAR-8 ovarian it was 95.4%; with OVCAR-5 ovarian, 101%; with OVCAR-4 ovarian it was 107%; in the experiment on SK-OV-3 ovarian, 102%. Also, the growth with IGROV1 ovarian is 100%; with OVCAR-3 ovarian it was 106%; in the experiment with HS 578T breast it was 95.3%; in the experiment on NCI/ADR-RES ovarian, 104%.

`S=C(c1ccc2c(c1)OCO2)N1CCN(c2cccc(Cl)c2)CC1`: the growth in the experiment with SR leukemia is 11.9%; with RPMI-8226 leukemia, 24.6%; in the experiment with OVCAR-8 ovarian, 38.8%; in the experiment with OVCAR-5 ovarian, 44%; with OVCAR-4 ovarian it was 46.3%; with SK-OV-3 ovarian it was 20.6%. Also, the growth in the experiment with IGROV1 ovarian was 37%; in the experiment with OVCAR-3 ovarian, -33.7% (active); in the experiment on HS 578T breast, -1.66% (active); with NCI/ADR-RES ovarian, -13% (active).

Take `Cc1ccc(C)c(/C=C2\CN(C(=O)OC(C)(C)C)C/C(=C\c3cc(C)ccc3C)C2=O)c1`: the growth in the experiment on SR leukemia is 0.122% (active); with RPMI-8226 leukemia it was -24.4% (active); in the experiment on OVCAR-8 ovarian it was 12.7%; with OVCAR-5 ovarian, 86.1%; in the experiment with OVCAR-4 ovarian it was 22%; with SK-OV-3 ovarian, 87.7%. For the same molecule, the growth in the experiment with IGROV1 ovarian is 78.1%; in the experiment on OVCAR-3 ovarian it was 13.1%; in the experiment on HS 578T breast it was 43.9%; in the experiment on NCI/ADR-RES ovarian it was 26.5%.

As to `Cc1c(CC(=S)N2CCOCC2)nnn1-c1cccc(C(F)(F)F)c1`, the growth in the experiment with SR leukemia was 105%; in the experiment on RPMI-8226 leukemia it was 103%; with OVCAR-8 ovarian it was 104%; with OVCAR-5 ovarian it was 97.8%; in the experiment with OVCAR-4 ovarian, 103%; with SK-OV-3 ovarian, 108%. Further, the growth in the experiment on IGROV1 ovarian is 104%; in the experiment on OVCAR-3 ovarian, 110%; in the experiment on HS 578T breast, 99.9%; in the experiment on NCI/ADR-RES ovarian it was 105%.

With `COc1ccc(/C=C/C(c2cc(OC)c(OC)c(OC)c2)n2ccnc2)cc1O` (stereo not given), the growth with SR leukemia was 6.18% (active); in the experiment on RPMI-8226 leukemia, 15.1%; in the experiment on OVCAR-8 ovarian, 41%; in the experiment with OVCAR-5 ovarian it was 103%; in the experiment with OVCAR-4 ovarian, 78.8%; in the experiment with SK-OV-3 ovarian, 33.5%. For the same molecule, the growth was 55.7% with IGROV1 ovarian, 4.86% (active) in the experiment on OVCAR-3 ovarian, 32.1% with HS 578T breast and 45.7% in the experiment with NCI/ADR-RES ovarian.

For `CN(Cc1ccccc1)c1nc(Cl)c(C2CC(c3ccccc3)=NN2c2ccccc2)s1` (stereo not given), the growth in the experiment on SR leukemia was 90.8%; with RPMI-8226 leukemia, 84.8%; with OVCAR-8 ovarian it was 91.5%; in the experiment on OVCAR-5 ovarian, 104%; with OVCAR-4 ovarian, 88.5%; in the experiment with SK-OV-3 ovarian, 85.3%. Moreover, the growth was 97.2% in the experiment with IGROV1 ovarian, 105% with OVCAR-3 ovarian, 103% in the experiment on HS 578T breast and 98.1% with NCI/ADR-RES ovarian.

For `CN1CCN(CC(=O)Nc2ccc3ncnc(Nc4ccc(Oc5cccc(C(F)(F)F)c5)c(Cl)c4)c3c2)CC1`, the growth in the experiment on SR leukemia was -6.28% (active); with RPMI-8226 leukemia, -12.7% (active); in the experiment with OVCAR-8 ovarian, 20.9%; in the experiment with OVCAR-5 ovarian, 52.9%; in the experiment with OVCAR-4 ovarian, -18.8% (active); in the experiment with SK-OV-3 ovarian it was 23.2%. In addition, the growth in the experiment with IGROV1 ovarian is -44.6% (active); in the experiment with OVCAR-3 ovarian it was 4.81% (active); in the experiment with HS 578T breast, -12% (active); in the experiment with NCI/ADR-RES ovarian, 46.1%.

For the molecule `CN1CCN(c2ccc(NC(=O)c3cncnc3Nc3ccc(OCc4cccc(F)c4)c(Cl)c3)cc2)CC1`, the growth in the experiment with SR leukemia was 14.9%; in the experiment on RPMI-8226 leukemia it was 70.2%; in the experiment with OVCAR-8 ovarian it was 76.7%; in the experiment on OVCAR-5 ovarian it was 76.3%; in the experiment with OVCAR-4 ovarian it was 72.1%; in the experiment with SK-OV-3 ovarian, 103%. Also, the growth with IGROV1 ovarian is 91.6%; with OVCAR-3 ovarian, 81.7%; with HS 578T breast, 75%; in the experiment on NCI/ADR-RES ovarian, 75.2%.

For `CN(CCC(=O)c1ccccc1)CCC(=O)c1ccccc1`, the growth was 49.9% in the experiment on SR leukemia; 50.8% with RPMI-8226 leukemia; 93.2% in the experiment with OVCAR-8 ovarian; 95.5% in the experiment on OVCAR-5 ovarian; 103% in the experiment with OVCAR-4 ovarian; 99.8% with SK-OV-3 ovarian. Further, the growth is 95.3% in the experiment on IGROV1 ovarian, 113% in the experiment on OVCAR-3 ovarian, 100% in the experiment on HS 578T breast and 86.5% in the experiment on NCI/ADR-RES ovarian.

Take `CCOC(=O)C#Cc1c(C(=O)OCC)nnn1Cc1ccc(C(F)(F)F)cc1`: the growth with SR leukemia was -1.42% (active); in the experiment on RPMI-8226 leukemia, 7.43% (active); in the experiment on OVCAR-8 ovarian, 69%; in the experiment on OVCAR-5 ovarian, 91.2%; in the experiment with OVCAR-4 ovarian, 67.1%; in the experiment with SK-OV-3 ovarian it was 99.7%. Further, the growth with IGROV1 ovarian was 81.8%; with OVCAR-3 ovarian, 13.6%; with HS 578T breast it was 113%; in the experiment on NCI/ADR-RES ovarian, 97.1%.
